Unmarked numbers belong to inactive results. Results filed as inconclusive are left out. Active and inactive are the calls of the source. Calls come from the whole dose curve; as a rule, active = well fitted curve in the direction sought with a large enough effect in the repeat runs; inconclusive = weak or mixed curves; inactive = no such curve, though single readings can be large; an effect the other way counts as inactive or inconclusive.

Experiment [1] in a line: qHTS RealTime-Glo MT Cell Viability Assay in HEK293 cells - 40 hour (AID 1224874). Note: nearly all actives have a fitted effect of over 50% in size. Note: potency is the fitted concentration of half-maximal effect. The following applies: RealTime-Glo luminescence; max response: hits give low values. Summed up:
(§1)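 Kinetic, non-lysing viability readout. Seed HEK293 (600/well) with reagent, incubate 5 h at 37 C/5% CO2, pin 23 nL compound in DMSO, incubate at 37 C, read luminescence at 0, 8, 16, 24, 32, 40 h.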
Background: In qHTS, concentration-response curves come from the screen itself.

Experiment [2] in a line: A CellTox Green Cytotoxicity Assay to monitor cytotoxicity in HEK293 cells - 24 hour (AID 1224875). For activity change: series mostly up to about 77 µM. Note: nearly all actives have a fitted effect of over 45% in size. Note: potency is the fitted concentration of half-maximal effect. Summed up:
(§2)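 Real-time, in one plate: 600 HEK293 cells/well with dead-cell DNA dye, pinned compound after 5 h, 37 C incubation over 40 h; viable cells give no appreciable fluorescence.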

Experiment [3] in a line: A CellTox Green Cytotoxicity Assay to monitor cytotoxicity in HepG2 cells - 16 hour (AID 1224876). Note: nearly all actives have a fitted effect of over 45% in size. Note: potency is the fitted concentration of half-maximal effect. Summed up:
(§3)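 Cytotoxicity was tracked as dead-cell DNA fluorescence in HepG2 cells treated with test compounds at 37 C; each time-point value comes from one kinetic series spanning 0, 8, 16, 24, 32 and 40 h.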

The nature of experiment [4]: qHTS RealTime-Glo MT Cell Viability Assay in HepG2 cells - 32 hour (AID 1224877). Note: nearly all actives have a fitted effect of over 55% in size. Note: potency is the fitted concentration of half-maximal effect. Summed up:
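Tox21 10K library screened in qHTS format on HepG2 cells carrying RealTime-Glo reagents. Compounds were added after a 5 h preincubation, and the luminescent signal from continuous culture was measured repeatedly during 40 h treatment.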

Experiment [5] is described as follows: A CellTox Green Cytotoxicity Assay to monitor cytotoxicity in HepG2 cells - 40 hour (AID 1224879). Note: nearly all actives have a fitted effect of over 40% in size. Note: potency is the fitted concentration of half-maximal effect. Summed up: as §3
The nature of experiment [6]: qHTS RealTime-Glo MT Cell Viability Assay in HEK293 cells - 0 hour (AID 1224880). Note: top concentration of the series differs between compounds; nearly all actives have a fitted effect of over 45% in size. Summed up:
as §1

Experiment [7] is described as follows: A CellTox Green Cytotoxicity Assay to monitor cytotoxicity in HEK293 cells - 32 hour (AID 1224881). Note: nearly all actives have a fitted effect of over 40% in size. Summed up:
as §2

Experiment [8] in a line: A CellTox Green Cytotoxicity Assay to monitor cytotoxicity in HepG2 cells - 0 hour (AID 1224882). Note: nearly all actives have a fitted effect of over 35% in size. Note: potency is the fitted concentration of half-maximal effect. Summed up: as §3
Experiment [9] in a line: A CellTox Green Cytotoxicity Assay to monitor cytotoxicity in HepG2 cells - 32 hour (AID 1224883). Note: nearly all actives have a fitted effect of over 50% in size. Note: potency is the fitted concentration of half-maximal effect. Summed up: as §3
A short description of experiment [10]: A CellTox Green Cytotoxicity Assay to monitor cytotoxicity in HepG2 cells - 24 hour (AID 1224878). Note: nearly all actives have a fitted effect of over 45% in size. Note: potency is the fitted concentration of half-maximal effect. Summed up: as §3
% is set by controls: 0 for no effect and ±100 for the full control effect.

As to `CC(=O)Nc1ccc(N=Nc2cc(C)ccc2O)cc1`, the max response in experiment [1] was -19.1%. The Potency result in [2], in experiment [3], in [4], in [5], in experiment [6] and in experiment [7] was “inactive” in each case. Moreover, the Potency result in experiment [8] and in experiment [9] was “inactive” throughout.

Turning to `S=C1NC=NC2N=CNC12` (stereo unspecified), the Potency in experiment [1] is 17.4 µM (active). In addition, the Potency result in experiment [2], in experiment [3], in [4], in experiment [10], in experiment [5] and in experiment [6] was “inactive” each time. Also, the Potency result in experiment [7] and in experiment [9] was “inactive” throughout.

For the compound `C=C(C)CCO`, the max response in [1] was 1.14%. For the same compound, the Potency entry in experiment [2], in [3], in experiment [4], in experiment [10], in [5] and in experiment [6] was “inactive” throughout. For the same compound, the Potency result in experiment [7] and in experiment [9] was “inactive” throughout.

Regarding `Nc1c(Br)cc([N+](=O)[O-])cc1Br`, the max response in experiment [1] is -23.8%. Moreover, the Potency result in [2], in experiment [3], in experiment [4], in [10], in experiment [5] and in [6] was “inactive” throughout. In addition, the Potency entry in experiment [8] and in experiment [9] was “inactive” each time.

Turning to `Cc1cccc(C)c1C`, in experiment [1], the max response was 4%. Besides, the Potency entry in experiment [2], in experiment [3], in [4], in experiment [10], in experiment [5] and in experiment [6] was “inactive” in each case. In addition, the Potency entry in [7], in experiment [8] and in experiment [9] was “inactive” each time.

`O=[N+]([O-])c1ccc(CO)cc1`: in experiment [1], the max response was 7.7%. The Potency entry in [2], in experiment [3], in experiment [4], in experiment [10], in experiment [5] and in experiment [6] was “inactive” each time. The Potency entry in experiment [9] was “inactive”.

With `CN(C)CCOc1ccc(/C(=C(/CCCl)c2ccccc2)c2ccccc2)cc1`, the Potency was 40.9 µM (active) in experiment [1]; 45.8 µM (active) in experiment [2]; 32.5 µM (active) in [3]; 40.9 µM (active) in [4]; 32.5 µM (active) in [10]; 32.5 µM (active) in experiment [5]. Also, the Potency in [9] was 32.5 µM (active). The Potency entry in experiment [6] and in [8] was “inactive” in each case.

Take `CC(Cc1ccc(O)c(O)c1)C(C)Cc1ccc(O)c(O)c1` (stereo unspecified): the Potency in experiment [1] was 38.9 µM (active); in [3] it was 49 µM (active); in experiment [4], 49 µM (active); in experiment [5] it was 43.6 µM (active); in experiment [9] it was 43.6 µM (active). For the same compound, the Potency entry in [2], in experiment [6], in experiment [7] and in [8] was “inactive” throughout.

As for `CCCCCCCCCCCC(=O)Cl`, the max response in [1] was 0.0053%. For the same compound, the Potency entry in experiment [2], in experiment [3], in experiment [4], in [5], in experiment [6] and in experiment [7] was “inactive” in each case. In addition, the Potency entry in experiment [8] and in experiment [9] was “inactive” throughout.

On to `c1ccc(-c2ccccc2-c2ccccc2)cc1`, for which the max response in experiment [1] is -10.2%. In addition, the Potency result in experiment [2], in experiment [3], in [4], in [10], in experiment [5] and in experiment [6] was “inactive” in each case. In addition, the Potency entry in [7] and in experiment [9] was “inactive” in each case.

As for `CC1=CC[C@@H](C(C)(C)O)CC1`, the max response in [1] is 4.47%. For the same compound, the Potency result in [2], in [3], in [4], in experiment [10], in [5] and in experiment [6] was “inactive” each time. Moreover, the Potency entry in [8] and in [9] was “inactive” in each case.

On to `c1ccc(-c2nc3ccccc3[nH]2)cc1`, for which the Potency in [1] was 21.9 µM (active). For the same compound, the Potency entry in experiment [2], in [3], in experiment [4], in experiment [10], in experiment [5] and in experiment [6] was “inactive” throughout. The Potency result in experiment [8] and in experiment [9] was “inactive” throughout.

Regarding `CC(CC(C)(C)C)CC(C)(C)CC(C)(C)C` (stereo unspecified), the max response in experiment [1] was 3.32%. Moreover, the Potency entry in experiment [2], in experiment [3], in experiment [4], in experiment [5], in [6] and in [7] was “inactive” in each case. Besides, the Potency result in [8] and in [9] was “inactive” throughout.

For `Cc1ccc2nc(-c3ccc(N)cc3)sc2c1S(=O)(=O)O`, in experiment [1], the max response was -21.6%. The Potency result in experiment [2], in experiment [3], in [4], in experiment [10], in experiment [5] and in experiment [6] was “inactive” throughout. For the same compound, the Potency result in experiment [7] and in experiment [9] was “inactive” in each case.

On to `NC(=O)C1CO1` (stereo unspecified), for which the max response in experiment [1] was 3.16%. Also, the Potency entry in [2], in [3], in experiment [4], in [10], in experiment [5] and in experiment [6] was “inactive” in each case. The Potency result in [8] and in experiment [9] was “inactive” in each case.

`O=C(Nc1ccccc1)c1cc(Cl)ccc1O`: the Potency in experiment [1] is 21.9 µM (active); in [5] it was 49 µM (active); in experiment [9], 49 µM (active). Also, the Potency result in experiment [2], in experiment [3], in [6], in experiment [7] and in [8] was “inactive” each time.

As for `Cc1ccc2sc3cccc(C)c3c2c1`, the max response in [1] was 12.7%. Also, the Potency result in [3], in experiment [4], in experiment [10], in experiment [5], in experiment [6] and in experiment [7] was “inactive” each time. Also, the Potency result in experiment [8] and in experiment [9] was “inactive” in each case.

As to `O=C(CCCCCCCCc1cccnc1)N1CCC(C=C(c2ccccc2)c2ccccc2)CC1`, the Potency in experiment [1] was 21.9 µM (active). The Potency entry in [2], in experiment [3], in experiment [10], in [6], in experiment [7] and in experiment [9] was “inactive” in each case.

For `c1ccc(-c2ccc(C(c3ccccc3)n3ccnc3)cc2)cc1` (stereo unspecified), the Potency in experiment [1] is 26.8 µM (active). For the same compound, the Potency result in experiment [2], in experiment [4], in experiment [10], in [5], in experiment [6] and in [7] was “inactive” each time. Also, the Potency result in experiment [8] and in experiment [9] was “inactive” throughout.

Regarding `COc1cc2ncnc(Nc3cccc(Cl)c3)c2cc1OC`, the max response in [1] is -0.219%. The activity change in experiment [2] was -0.939% [at 15.8 µM, hits give high values]. In addition, the values for the cytotoxicity increase in [3], in [5] and in [9] were -17.7% [at 15.8 µM], -19.3% [at 15.8 µM] and -17.4% [at 15.8 µM], respectively. Besides, the activity change, negative = cytotoxic in experiment [4] was 8.78% [at 15.8 µM]. Moreover, the activity change, negative = cytotoxicity in experiment [6] is -2.52% [at 15.8 µM]. Moreover, the cytotoxicity in experiment [8] is -14.6% [at 15.8 µM].

As for `COc1cc([C@@H]2c3cc4c(cc3[C@@H](O[C@@H]3O[C@@H]5CO[C@@H](C)O[C@H]5[C@H](O)[C@H]3O)[C@H]3COC(=O)[C@H]23)OCO4)cc(OC)c1O`, the Potency in experiment [1] was 0.684 µM (active); in [10], 48.4 µM (active); in experiment [5], 48.4 µM (active); in [9] it was 48.4 µM (active). Further, the Potency result in experiment [2], in [6], in [7] and in experiment [8] was “inactive” in each case.

As to `COc1cc(/C=C/C(=O)CC(=O)/C=C/c2ccc(O)c(OC)c2)ccc1O`, the Potency in experiment [1] is 22 µM (active); in [2], 43.9 µM (active); in experiment [3], 49.3 µM (active); in experiment [10] it was 49.3 µM (active); in [5], 19.6 µM (active); in [8], 43.9 µM (active). In addition, the Potency in experiment [9] was 49.3 µM (active).

Values taken from PubChem BioAssay (Tox21).
